Reference: publication PMC7862700, “An all-to-all approach to the identification of sequence-specific readers for epigenetic DNA modifications on cytosine”

Experiments:
Assay in all cases: DAPPL (digital affinity profiling via proximity ligation, sequencing); 10 mM Tris-HCl pH 7.5, 50 mM NaCl, 1 mM DTT, 4% glycerol, room temperature, 30 min; GST-TFs on glutathione beads, 16-mer random dsDNA library, 0.1% formaldehyde crosslink after washing; high values mean tight binding
FLI1 = target: T1, FLI1 (Homo sapiens, UniProt Q01543 1-452); settings: protein: recombinant; tags: N-terminal GST; dsDNA, one strand shown
T1 sequence: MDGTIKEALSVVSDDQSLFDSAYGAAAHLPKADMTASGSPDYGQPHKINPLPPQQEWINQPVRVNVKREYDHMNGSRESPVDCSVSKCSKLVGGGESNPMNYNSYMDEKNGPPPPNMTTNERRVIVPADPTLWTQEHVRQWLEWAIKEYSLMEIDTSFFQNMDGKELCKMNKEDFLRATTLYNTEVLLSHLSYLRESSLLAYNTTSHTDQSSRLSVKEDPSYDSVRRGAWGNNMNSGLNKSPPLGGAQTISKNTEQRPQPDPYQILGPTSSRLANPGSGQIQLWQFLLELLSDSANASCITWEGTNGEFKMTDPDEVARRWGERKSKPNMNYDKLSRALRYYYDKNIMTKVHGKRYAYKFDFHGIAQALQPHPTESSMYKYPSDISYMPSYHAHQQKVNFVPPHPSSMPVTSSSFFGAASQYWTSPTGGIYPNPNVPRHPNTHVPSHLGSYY
Method in brief: (§1)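 Pools were built from human transcription factors expressed in yeast as GST fusions, captured on glutathione beads and DNA-barcoded, along with a tag-only sample. Incubation with 200 nmole of a 16-mer random double-stranded DNA library lasted 30 min at room temperature in Tris/NaCl/DTT/glycerol buffer, and was followed by washing, 0.1% formaldehyde crosslinking, proximity ligation, PCR amplification and Illumina NextSeq500 sequencing. Binding signal is the quotient of each hexamer's read frequency for a factor and its frequency for the tag-only sample.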

ELK1 = target: T2, ELK1 (Homo sapiens, UniProt P19419 1-428); settings: protein: recombinant; tags: N-terminal GST; dsDNA, one strand shown
T2 sequence: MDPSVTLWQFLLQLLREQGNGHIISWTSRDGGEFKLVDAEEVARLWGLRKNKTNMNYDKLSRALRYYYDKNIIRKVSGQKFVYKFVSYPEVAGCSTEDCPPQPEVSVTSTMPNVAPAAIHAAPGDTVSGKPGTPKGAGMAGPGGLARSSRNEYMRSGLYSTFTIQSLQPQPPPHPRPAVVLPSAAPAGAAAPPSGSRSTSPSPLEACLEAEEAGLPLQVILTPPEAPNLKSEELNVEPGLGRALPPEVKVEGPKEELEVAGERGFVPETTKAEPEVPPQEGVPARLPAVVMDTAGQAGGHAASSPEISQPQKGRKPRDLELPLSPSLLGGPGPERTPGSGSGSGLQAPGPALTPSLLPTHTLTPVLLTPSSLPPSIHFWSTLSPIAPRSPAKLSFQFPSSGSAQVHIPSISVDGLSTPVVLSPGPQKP
Method in brief: as §1

ERG = target: T3, ERG (Homo sapiens, UniProt P11308 1-479); settings: protein: recombinant; tags: N-terminal GST; dsDNA, one strand shown
T3 sequence: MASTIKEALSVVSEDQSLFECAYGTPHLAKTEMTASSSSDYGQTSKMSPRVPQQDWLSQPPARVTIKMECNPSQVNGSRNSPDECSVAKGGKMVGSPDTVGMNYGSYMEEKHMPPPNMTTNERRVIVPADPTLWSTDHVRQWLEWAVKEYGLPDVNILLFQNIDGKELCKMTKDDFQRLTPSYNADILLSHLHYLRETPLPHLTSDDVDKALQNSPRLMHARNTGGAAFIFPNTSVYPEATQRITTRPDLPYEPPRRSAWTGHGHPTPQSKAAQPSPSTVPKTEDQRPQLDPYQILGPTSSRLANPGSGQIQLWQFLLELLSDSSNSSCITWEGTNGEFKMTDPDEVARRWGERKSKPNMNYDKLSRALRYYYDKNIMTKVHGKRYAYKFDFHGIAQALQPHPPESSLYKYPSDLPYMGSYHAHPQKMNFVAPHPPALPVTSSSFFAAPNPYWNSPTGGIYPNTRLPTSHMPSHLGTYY
Method in brief: as §1

ELF1 = ELF1 (Homo sapiens, UniProt P32519 1-619); settings: protein: recombinant; tags: N-terminal GST; dsDNA, one strand shown
Method in brief: as §1

EHF = target: T4, EHF (Homo sapiens, UniProt Q9NZC4 1-300); settings: protein: recombinant; tags: N-terminal GST; dsDNA, one strand shown
T4 sequence: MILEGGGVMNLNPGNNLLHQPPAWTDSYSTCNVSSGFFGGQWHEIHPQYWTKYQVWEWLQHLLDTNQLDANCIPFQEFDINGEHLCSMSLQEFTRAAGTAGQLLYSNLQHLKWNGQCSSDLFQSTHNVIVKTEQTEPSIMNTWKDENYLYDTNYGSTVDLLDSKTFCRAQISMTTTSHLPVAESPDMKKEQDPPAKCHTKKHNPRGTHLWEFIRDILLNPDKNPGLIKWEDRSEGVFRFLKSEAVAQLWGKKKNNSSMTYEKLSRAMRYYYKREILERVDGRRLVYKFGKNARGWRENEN
Method in brief: as §1

ELK3 = target: T5, ELK3 (Homo sapiens, UniProt P41970 1-407); settings: protein: recombinant; tags: N-terminal GST; dsDNA, one strand shown
T5 sequence: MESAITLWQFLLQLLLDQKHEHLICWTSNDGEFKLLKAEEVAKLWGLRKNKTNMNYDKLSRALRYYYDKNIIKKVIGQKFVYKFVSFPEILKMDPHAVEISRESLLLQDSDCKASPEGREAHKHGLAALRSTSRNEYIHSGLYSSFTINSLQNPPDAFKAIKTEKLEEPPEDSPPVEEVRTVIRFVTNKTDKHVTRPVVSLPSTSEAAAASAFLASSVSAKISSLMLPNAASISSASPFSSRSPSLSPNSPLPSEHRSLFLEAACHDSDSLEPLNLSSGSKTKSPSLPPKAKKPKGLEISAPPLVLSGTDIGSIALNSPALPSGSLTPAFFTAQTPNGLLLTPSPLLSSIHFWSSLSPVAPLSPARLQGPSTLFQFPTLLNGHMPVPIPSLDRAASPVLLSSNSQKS
Method in brief: as §1

FEV = target: T6, FEV (Homo sapiens, UniProt Q99581 1-238); settings: protein: recombinant; tags: N-terminal GST; dsDNA, one strand shown
T6 sequence: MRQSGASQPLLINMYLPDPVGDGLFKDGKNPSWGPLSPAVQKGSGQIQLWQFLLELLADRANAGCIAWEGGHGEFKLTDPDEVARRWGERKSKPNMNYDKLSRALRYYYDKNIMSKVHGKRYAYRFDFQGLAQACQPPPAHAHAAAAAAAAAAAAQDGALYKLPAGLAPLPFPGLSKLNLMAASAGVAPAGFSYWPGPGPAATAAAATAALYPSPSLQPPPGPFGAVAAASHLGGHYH
Method in brief: as §1

ETV5 = ETV5 (Homo sapiens, UniProt P41161 1-510); settings: protein: recombinant; tags: N-terminal GST; dsDNA, one strand shown
Method in brief: as §1

HSF1 = HSF1 (Homo sapiens, UniProt Q00613 1-529); settings: protein: recombinant; tags: N-terminal GST; chain copies: 3; dsDNA, one strand shown
Method in brief: as §1

SPIC = target: T7, SPIC (Homo sapiens, UniProt Q8N5J4 1-248); settings: protein: recombinant; tags: N-terminal GST; dsDNA, one strand shown
T7 sequence: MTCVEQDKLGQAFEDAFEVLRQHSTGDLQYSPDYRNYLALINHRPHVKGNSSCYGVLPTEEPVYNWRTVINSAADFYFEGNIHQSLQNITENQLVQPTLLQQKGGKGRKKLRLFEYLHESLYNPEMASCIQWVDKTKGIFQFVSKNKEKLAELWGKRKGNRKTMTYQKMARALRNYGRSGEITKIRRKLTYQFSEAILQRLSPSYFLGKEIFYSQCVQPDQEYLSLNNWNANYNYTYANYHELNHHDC
Method in brief: as §1

ELF4 = ELF4 (Homo sapiens, UniProt Q99607 1-663); settings: protein: recombinant; tags: N-terminal GST; dsDNA, one strand shown
Method in brief: as §1

ELK4 = target: T8, ELK4 (Homo sapiens, UniProt P28324-2 1-405); settings: protein: recombinant; tags: N-terminal GST; dsDNA, one strand shown
T8 sequence: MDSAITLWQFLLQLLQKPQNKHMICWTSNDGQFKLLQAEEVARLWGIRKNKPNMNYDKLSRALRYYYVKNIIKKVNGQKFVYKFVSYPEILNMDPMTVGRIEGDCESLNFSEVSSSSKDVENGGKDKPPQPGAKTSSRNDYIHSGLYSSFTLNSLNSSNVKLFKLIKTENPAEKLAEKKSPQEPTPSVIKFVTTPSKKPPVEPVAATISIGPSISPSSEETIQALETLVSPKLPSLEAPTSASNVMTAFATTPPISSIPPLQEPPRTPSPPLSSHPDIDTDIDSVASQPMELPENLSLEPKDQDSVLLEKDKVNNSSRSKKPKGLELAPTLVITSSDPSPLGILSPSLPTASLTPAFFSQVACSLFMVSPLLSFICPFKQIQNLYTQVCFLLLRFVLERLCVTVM
Method in brief: as §1

ETV2 = target: T9, ETV2 (Homo sapiens, UniProt O00321 1-342); settings: protein: recombinant; tags: N-terminal GST; dsDNA, one strand shown
T9 sequence: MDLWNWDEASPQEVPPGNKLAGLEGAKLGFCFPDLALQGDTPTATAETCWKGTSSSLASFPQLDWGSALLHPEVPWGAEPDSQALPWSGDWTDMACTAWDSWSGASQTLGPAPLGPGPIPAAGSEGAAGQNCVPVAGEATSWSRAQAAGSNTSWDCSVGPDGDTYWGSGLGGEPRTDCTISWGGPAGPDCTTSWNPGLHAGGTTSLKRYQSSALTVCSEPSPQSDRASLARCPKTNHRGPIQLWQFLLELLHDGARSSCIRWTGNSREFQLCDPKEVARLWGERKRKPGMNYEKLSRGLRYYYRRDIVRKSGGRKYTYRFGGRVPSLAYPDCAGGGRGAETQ
Method in brief: as §1

ELF3 = target: T10, ELF3 (Homo sapiens, UniProt P78545 1-371); settings: protein: recombinant; tags: N-terminal GST; dsDNA, one strand shown
T10 sequence: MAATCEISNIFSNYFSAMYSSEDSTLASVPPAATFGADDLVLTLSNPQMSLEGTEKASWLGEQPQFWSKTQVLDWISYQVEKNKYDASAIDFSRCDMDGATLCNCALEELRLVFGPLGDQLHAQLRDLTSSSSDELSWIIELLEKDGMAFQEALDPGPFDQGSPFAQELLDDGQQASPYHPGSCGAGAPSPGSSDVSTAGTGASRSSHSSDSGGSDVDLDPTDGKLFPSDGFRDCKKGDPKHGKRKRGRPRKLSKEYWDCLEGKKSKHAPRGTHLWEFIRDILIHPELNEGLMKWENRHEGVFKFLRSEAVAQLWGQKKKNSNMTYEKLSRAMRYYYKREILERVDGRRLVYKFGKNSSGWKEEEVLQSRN
Method in brief: as §1

CRX = CRX (Homo sapiens, UniProt O43186 1-299); settings: protein: recombinant; tags: N-terminal GST; dsDNA, one strand shown
Method in brief: as §1

ETV1 = ETV1 (Homo sapiens, UniProt P50549 1-477); settings: protein: recombinant; tags: N-terminal GST; dsDNA, one strand shown
Method in brief: as §1

Chain of ETV1 (P50549 whole entry): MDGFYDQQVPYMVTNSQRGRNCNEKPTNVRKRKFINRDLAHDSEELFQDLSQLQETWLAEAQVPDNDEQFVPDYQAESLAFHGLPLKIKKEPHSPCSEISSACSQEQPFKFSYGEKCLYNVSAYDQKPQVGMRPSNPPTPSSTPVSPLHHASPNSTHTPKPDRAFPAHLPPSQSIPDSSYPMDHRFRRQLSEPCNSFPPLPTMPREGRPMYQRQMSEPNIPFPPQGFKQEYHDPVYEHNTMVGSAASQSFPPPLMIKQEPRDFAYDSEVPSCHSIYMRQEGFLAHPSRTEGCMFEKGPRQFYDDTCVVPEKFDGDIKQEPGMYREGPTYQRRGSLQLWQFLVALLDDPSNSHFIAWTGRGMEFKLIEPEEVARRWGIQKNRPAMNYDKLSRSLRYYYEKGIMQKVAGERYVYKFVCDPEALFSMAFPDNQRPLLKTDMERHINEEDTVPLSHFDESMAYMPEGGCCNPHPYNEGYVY
Chain of HSF1 (Q00613 whole entry): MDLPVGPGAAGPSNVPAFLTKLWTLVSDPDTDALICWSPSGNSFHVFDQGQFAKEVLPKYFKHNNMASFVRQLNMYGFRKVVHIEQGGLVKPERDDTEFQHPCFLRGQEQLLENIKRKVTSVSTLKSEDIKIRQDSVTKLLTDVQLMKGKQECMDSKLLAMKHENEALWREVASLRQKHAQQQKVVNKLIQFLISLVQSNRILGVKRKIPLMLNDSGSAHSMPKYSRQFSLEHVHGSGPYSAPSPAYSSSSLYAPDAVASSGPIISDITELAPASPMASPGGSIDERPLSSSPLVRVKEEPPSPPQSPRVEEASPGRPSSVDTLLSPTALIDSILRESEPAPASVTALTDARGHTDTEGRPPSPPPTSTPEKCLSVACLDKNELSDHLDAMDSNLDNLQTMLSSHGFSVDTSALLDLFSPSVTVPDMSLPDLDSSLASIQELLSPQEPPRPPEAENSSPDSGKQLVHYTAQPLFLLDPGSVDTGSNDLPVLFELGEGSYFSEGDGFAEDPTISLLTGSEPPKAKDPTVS
Chain of CRX (O43186 whole entry): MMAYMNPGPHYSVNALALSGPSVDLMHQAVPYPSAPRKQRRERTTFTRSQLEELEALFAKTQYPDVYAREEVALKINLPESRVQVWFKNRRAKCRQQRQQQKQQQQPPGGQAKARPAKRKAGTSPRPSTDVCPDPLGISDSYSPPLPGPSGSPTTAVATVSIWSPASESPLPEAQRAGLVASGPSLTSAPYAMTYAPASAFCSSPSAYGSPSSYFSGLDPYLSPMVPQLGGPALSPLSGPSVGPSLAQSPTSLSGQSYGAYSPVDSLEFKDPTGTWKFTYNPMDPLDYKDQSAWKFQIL
Chain of ELF4 (Q99607 whole entry): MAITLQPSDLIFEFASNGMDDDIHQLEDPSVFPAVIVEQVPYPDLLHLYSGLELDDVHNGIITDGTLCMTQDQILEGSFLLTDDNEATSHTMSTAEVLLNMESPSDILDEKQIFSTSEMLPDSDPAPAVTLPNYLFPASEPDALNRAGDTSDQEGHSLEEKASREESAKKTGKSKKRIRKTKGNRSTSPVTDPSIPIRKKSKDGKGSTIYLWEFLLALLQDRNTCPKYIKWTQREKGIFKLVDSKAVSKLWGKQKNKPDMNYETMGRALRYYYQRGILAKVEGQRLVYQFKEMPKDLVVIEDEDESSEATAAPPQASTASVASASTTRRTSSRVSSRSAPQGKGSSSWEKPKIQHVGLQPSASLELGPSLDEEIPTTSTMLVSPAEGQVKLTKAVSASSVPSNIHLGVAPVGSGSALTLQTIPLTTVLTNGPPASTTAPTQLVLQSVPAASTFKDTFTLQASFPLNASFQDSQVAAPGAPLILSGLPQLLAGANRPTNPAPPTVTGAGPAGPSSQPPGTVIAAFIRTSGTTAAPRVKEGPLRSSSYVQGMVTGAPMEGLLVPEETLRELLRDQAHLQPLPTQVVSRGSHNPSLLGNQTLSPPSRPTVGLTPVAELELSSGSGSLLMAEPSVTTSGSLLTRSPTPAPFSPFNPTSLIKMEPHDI
Chain of ETV5 (P41161 whole entry): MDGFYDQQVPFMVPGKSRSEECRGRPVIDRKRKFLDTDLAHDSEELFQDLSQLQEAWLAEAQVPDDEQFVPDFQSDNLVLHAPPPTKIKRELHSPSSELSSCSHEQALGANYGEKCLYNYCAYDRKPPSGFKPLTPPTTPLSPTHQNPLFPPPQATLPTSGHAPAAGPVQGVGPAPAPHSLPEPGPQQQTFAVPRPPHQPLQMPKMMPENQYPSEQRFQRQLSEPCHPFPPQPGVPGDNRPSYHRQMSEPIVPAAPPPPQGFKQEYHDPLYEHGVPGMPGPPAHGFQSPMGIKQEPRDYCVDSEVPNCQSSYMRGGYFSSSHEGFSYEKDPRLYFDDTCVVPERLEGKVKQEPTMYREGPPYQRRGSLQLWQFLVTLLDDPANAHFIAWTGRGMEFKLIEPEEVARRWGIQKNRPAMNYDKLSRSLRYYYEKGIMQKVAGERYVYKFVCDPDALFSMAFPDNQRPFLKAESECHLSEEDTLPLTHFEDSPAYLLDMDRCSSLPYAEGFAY
Chain of ELF1 (P32519 whole entry): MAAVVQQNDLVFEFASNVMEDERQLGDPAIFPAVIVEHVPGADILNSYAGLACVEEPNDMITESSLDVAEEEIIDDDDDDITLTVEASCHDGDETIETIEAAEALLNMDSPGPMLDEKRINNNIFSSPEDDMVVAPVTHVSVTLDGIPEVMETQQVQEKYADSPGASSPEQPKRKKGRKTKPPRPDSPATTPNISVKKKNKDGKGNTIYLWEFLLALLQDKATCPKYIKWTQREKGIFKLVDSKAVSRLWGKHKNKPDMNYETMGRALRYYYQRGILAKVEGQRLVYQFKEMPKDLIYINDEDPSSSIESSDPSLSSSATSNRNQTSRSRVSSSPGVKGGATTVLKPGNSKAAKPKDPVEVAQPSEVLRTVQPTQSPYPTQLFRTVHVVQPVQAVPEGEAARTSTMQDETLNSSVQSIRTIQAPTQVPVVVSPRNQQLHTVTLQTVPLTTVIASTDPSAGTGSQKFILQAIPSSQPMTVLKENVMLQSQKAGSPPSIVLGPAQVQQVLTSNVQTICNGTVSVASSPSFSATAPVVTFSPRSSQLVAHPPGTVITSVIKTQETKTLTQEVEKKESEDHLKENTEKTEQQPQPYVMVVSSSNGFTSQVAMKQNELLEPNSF

TACAAG
binding signal (FLI1): 1.06 fold enrichment (6-mer frequency, TF over GST control)
binding signal (ELK1): 1.03 fold enrichment (6-mer frequency, TF over GST control)
binding signal (ERG): 1.04 fold enrichment (6-mer frequency, TF over GST control)
binding signal (ELF1): 1.06 fold enrichment (6-mer frequency, TF over GST control)
binding signal (EHF): 1.09 fold enrichment (6-mer frequency, TF over GST control)
binding signal (ELK3): 1.04 fold enrichment (6-mer frequency, TF over GST control)
binding signal (FEV): 1.01 fold enrichment (6-mer frequency, TF over GST control)
binding signal (ETV5): 1.15 fold enrichment (6-mer frequency, TF over GST control)
binding signal (HSF1): 1.07 fold enrichment (6-mer frequency, TF over GST control)
binding signal (SPIC): 1.17 fold enrichment (6-mer frequency, TF over GST control)
binding signal (ELF4): 1.1 fold enrichment (6-mer frequency, TF over GST control)
binding signal (ELK4): 1.16 fold enrichment (6-mer frequency, TF over GST control)
binding signal (ETV2): 1.03 fold enrichment (6-mer frequency, TF over GST control)
binding signal (ELF3): 1.23 fold enrichment (6-mer frequency, TF over GST control)
binding signal (CRX): 1.11 fold enrichment (6-mer frequency, TF over GST control)
binding signal (ETV1): 1.06 fold enrichment (6-mer frequency, TF over GST control)
